Screening results deposited in PubChem by National Center for Advancing Translational Sciences (NCATS).
APEX1 inh: inhibitors of human APE1 endonuclease. recombinant APE1, TAMRA/BHQ-2 abasic DNA cleavage fluorescence. 0.35% of 350,000 active. P27695. Potency, µM (doses to about 65.8 µM), hits mostly inhibitors; also: nearly all actives have a fitted effect of over 55% in size
Target sequence (P27695 whole entry, looked up): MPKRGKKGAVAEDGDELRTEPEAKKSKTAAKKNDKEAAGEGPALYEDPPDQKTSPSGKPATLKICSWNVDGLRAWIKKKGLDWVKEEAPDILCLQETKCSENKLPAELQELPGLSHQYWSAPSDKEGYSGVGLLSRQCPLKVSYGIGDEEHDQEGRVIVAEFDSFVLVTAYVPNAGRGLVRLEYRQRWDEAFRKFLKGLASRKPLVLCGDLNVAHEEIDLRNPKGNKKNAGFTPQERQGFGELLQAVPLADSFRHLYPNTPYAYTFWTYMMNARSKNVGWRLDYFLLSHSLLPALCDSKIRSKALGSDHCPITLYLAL
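Endonuclease cleavage of a quenched abasic-site DNA duplex (50 nM) by APE1 (0.75 nM) was tracked by TAMRA dequenching. Compounds were preincubated with enzyme 15 min at room temperature; data normalized to buffer-only and DMSO wells plus NSC13755 control.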
TRb-SRC2 inh: disrupts binding of human TR beta to SRC2. TRbeta-SRC2 peptide binding, fluorescence polarization; receptor liganded with 1 µM T3. 0.065% of 280,000 active. Potency, µM (titrated, usually from 106 µM), hits mostly inhibitors. P10828; also: nearly all actives have a fitted effect of over 50% in size
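Fluorescence polarization of 20 nM Texas Red SRC2 peptide with 0.6 uM human TRb ligand-binding domain, in Tris buffer with 1uM T3 and 5% DMSO. Incubated 5 hr ambient; normalized to unbound and bound controls.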
BLM inh: inhibitors of human Bloom syndrome helicase BLM; recombinant BLM DNA unwinding, fluorescence dequenching; Potency, µM (doses to about 56.1 µM), actives largely listed as inhibitors; 0.2% of 350,000 active; AID 2528; also: nearly all actives have a fitted effect of over 35% in size
WRN inhibitor: WRN helicase (human) inhibition; 0.46% of 360,000 active; WRN helicase unwinding, fluorescent forked duplex, kinetic; Q14191; AID 651768; Potency, µM (highest dose often 114 µM), hits mostly inhibitors; also: nearly all actives have a fitted effect of over 55% in size
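Screening of the MLSMR collection measured strand separation of a quenched forked DNA duplex (100 nM) by 20 nM WRN with 2 mM ATP, all final. Compounds were preincubated with enzyme 15 min at room temperature.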
RECQ1 helicase: blocks DNA unwinding by human RECQ1. 0.54% of 240,000 active. P46063. AID 2549. RECQ1 DNA unwinding, red fluorescence kinetic read. Potency, µM (titrated, usually from 57.3 µM), hits mostly inhibitors; also: nearly all actives have a fitted effect of over 30% in size
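RECQ1T1 50 nM; forked duplex (20 bp + 30-nt ss tails) 200 nM, ATP 2 mM final; pH 8.0, 2 mM MgCl2, 2.5 ug/ml poly(dI-dC); 15 min compound preincubation; discontinuous kinetic read over 2 h at RT.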
TR SRC2 fluor cs: alters Texas Red total fluorescence, flagging assay interference; TRb/SRC2 Texas Red total fluorescence interference; Potency, µM (titrated, usually from 106 µM); 0.29% of 280,000 active; active = well fitted curve in either direction with a large enough effect; inconclusive = small, poorly fitted or top-dose-only effect
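Flags fluorescent or light-absorbing compounds by total fluorescence, S + 2P, at 555 nm excitation and 632 nm emission. Mixture: 20 nM Texas Red SRC2 peptide, 0.6 uM human TRb LBD, 1 uM T3, 5% DMSO; compound exposure 5 h at ambient temperature.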
A number is an active result; - = inactive; ? = inconclusive; . = no result shown; ! = a repeat was not active; [ ] = another dose, or the depositor's remark. In the library only some 0.91% were active in any assay of this set; here they are far more common. Unless noted, calls follow the shape of the dose curve; as a rule, active = well fitted curve in the direction sought with a large enough effect; inconclusive = small, poorly fitted or top-dose-only effect, or another doubt; inactive = no such curve, though single readings can be large; an effect the other way counts as inactive or inconclusive.

SMILES | APEX1 inh | TRb-SRC2 inh | BLM inh | WRN inhibitor | RECQ1 helicase | TR SRC2 fluor cs
Fc1ccc(NC(=S)Nc2cccc3cnccc23)cc1 | - | ? | 22µM | - | - | -
COc1ccc(C(=O)OCC(=O)N2CCc3ccccc3C2)cc1OC | - | . | . | - | . | .
O=c1c(O[C@H]2O[C@@H](CO)[C@H](O)[C@@H](O)[C@@H]2O)c(-c2ccc(O)cc2)oc2cc(O)cc(O)c12 | 21µM | . | . | - | . | .
CCOc1ccc(-c2nnc(SCC(=O)Oc3ccccc3)o2)cc1 | . | - | - | . | . | -
CCOc1ccc(Nc2nc(NCC3CCCO3)c3ccccc3n2)cc1 (stereo unspecified) | - | - | 28µM | ? | ? | -
Cc1ccc(NC(=O)C(=O)NCCc2csc3nc(-c4ccccc4C)nn23)cc1Cl | . | - | - | . | . | -
CCN1c2ccccc2N(C)C1(C)c1ccccc1 (stereo unspecified) | - | ? | - | ? | - | 45µM[fluorescent]
Cc1c(C(=O)O)cccc1-n1c(C)cc(C=O)c1C | ? | - | - | - | - | -
O=C(N/N=C/c1ccc(O)c(Br)c1)c1cc2c(ccc3ccccc32)o1 | - | . | - | - | . | .
COc1ccc(CNC(=O)c2cc3c(=O)n4ccccc4nc3n(Cc3cccnc3)c2=N)cc1 | - | - | - | - | 14.1µM | -
COc1cc(/C=N/N=C2/C(=O)Nc3ccccc32)ccc1O | - | - | - | - | - | -
CCC(C)(C)C(=O)Nc1cc([N+](=O)[O-])ccc1F | - | - | - | - | - | 0.1µM[quencher]
CCOC(=O)CC[C@H](NC(=O)Cn1cnc2c(OCc3ccccc3)ncnc21)C(=O)OCC | - | . | . | - | . | .
CC/C=C\C/C=C\C/C=C\CCCCCCCC(=O)O | - | - | ? | 18µM | 1.8µM! | -
CC(C)c1ccc(NC(=O)c2cc3c(=O)oc4ccccc4c3s2)cc1 | . | - | - | . | . | -
C/C(N)=C(/C#N)C(=O)CN1C(=O)NC(Cc2c[nH]c3ccccc23)C1=O (stereo unspecified) | 15µM | . | - | - | . | .
Cc1cccc(-n2nc3c(c2NC(=O)c2ccco2)CS(=O)C3)c1C (stereo unspecified) | - | - | - | - | - | -
Cn1nc(C(=O)NCc2ccccc2Cl)c2c1-c1ccccc1S(=O)(=O)C2 | - | - | - | - | . | 100µM[quencher]
CCN(CC)S(=O)(=O)c1cccc(N=NC2=C(O)CCCC2=O)c1 | - | 40µM | - | - | ? | ?
C=CCNC(=O)c1cc([N+](=O)[O-])cc2c(=O)[nH]c(Nc3ccc(Cl)c(Cl)c3)nc12 | 7.9µM | - | - | . | 7.1µM | -
N#C/C(=C\c1coc2ccc(O)cc2c1=O)C(=O)Nc1nc2ccccc2s1 | ? | ? | - | 56µM | ? | ?
Cc1ccc(Cl)cc1Cl | . | - | . | . | . | -
NS(=O)(=O)c1ccc(NC(=O)CSc2nnc(NC3CC3)s2)cc1 | 10.6µM | . | . | ? | . | .
Cc1ccc(C=C2C(=O)c3ccccc3C2=O)o1 | ? | - | - | ? | - | -
COc1ccc(C(=O)CSc2nnc(-c3ccco3)n2CC2CCCO2)cc1 (stereo unspecified) | - | - | - | - | - | -
SMILES | APEX1 inh | TRb-SRC2 inh | BLM inh | WRN inhibitor | RECQ1 helicase | TR SRC2 fluor cs
O=C(O)c1ccc(NC2=C/C(=N/S(=O)(=O)c3ccccc3)c3ccccc3C2=O)cc1 | ? | ? | 14µM | ? | - | -
CCOC(=O)C1CCN(C(=O)c2cccnc2Oc2ccccc2)CC1 | - | - | - | - | - | -
N#C/C(=C\c1ccc(O)c(O)c1)C(=O)N1CCc2ccccc21 | - | . | . | 18µM | . | .
CC1(C(=O)NC2CCCCC2)Cc2ccccc2C(=O)N1Cc1ccc(F)cc1 (stereo unspecified) | . | - | - | . | . | 32µM[quencher]
COc1ccc(OC)c(S(=O)(=O)ON2C(=O)c3ccccc3C2=O)c1 | - | . | - | - | . | .
COc1cc(NC(=O)COC(=O)CNC(=O)c2ccc(C)cc2)c(C)cc1[N+](=O)[O-] | - | - | - | - | - | 10µM[quencher]
COc1ccc(OC)c(CCNC(=O)c2sc3nc4n(c(=O)c3c2C)CCCC4)c1 | . | - | - | . | . | -
CCCNC(=O)c1nnsc1S(=O)(=O)c1ccc(Cl)cc1 | - | - | - | 28µM | - | -
COc1ccc(NC(=O)c2ccc(N3C(=O)C4CC=C(Cl)CC4C3=O)cc2)cc1 (stereo unspecified) | - | . | - | - | . | .
COc1ccc(CC(=O)NNS(=O)(=O)c2cccc([N+](=O)[O-])c2)cc1OC | -[12.4 µM] | . | - | - | . | .
COc1ccc(S(=O)(=O)NCc2cccs2)cc1 | 13µM | - | - | - | - | -
OC1CCC(C2CCCCC2)CC1 (stereo unspecified) | . | - | . | . | . | -
NN=C1c2ccccc2C(=O)C1C(=O)C(c1ccccc1)c1ccccc1 (stereo unspecified) | . | . | . | 50µM | . | .
CCCCOP(=O)(c1ccc(N(C)C)cc1)C(Nc1ccccc1)c1ccccc1 (stereo unspecified) | - | - | - | - | - | -
